Consider 23 compounds from PubChem BioAssay (Tox21).

Test [1] is described as follows: qHTS RealTime-Glo MT Cell Viability Assay in HEK293 cells - 0 hour (AID 1224880). Also: top concentration of the series differs between compounds; nearly all actives have a fitted effect of over 45% in size. An outline of the steps:
(§1)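 qHTS format; HEK293 cells with NanoLuc/prosubstrate reagent, 37 C/5% CO2 for 5 h pre-dosing; compounds 23 nL in DMSO; luminescence at each time point reflects viable cells.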
A general note: qHTS replaces the single test concentration by a dilution series.

Test [2] in a line: A CellTox Green Cytotoxicity Assay to monitor cytotoxicity in HEK293 cells - 32 hour (AID 1224881). Also: nearly all actives have a fitted effect of over 40% in size. The gist of the method:
(§2)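 Each value comes from one timepoint of a single continuous run in which HEK293 cells with CellTox Green were exposed to compound for up to 40 h at 37 C, dye fluorescence rising with cell death.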

Test [3] is described as follows: A CellTox Green Cytotoxicity Assay to monitor cytotoxicity in HepG2 cells - 0 hour (AID 1224882). Also: nearly all actives have a fitted effect of over 35% in size. An outline of the steps:
(§3)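 Continuous culture of HepG2 cells with a membrane-impermeant DNA dye; rising fluorescence marks dead cells. Compound exposure lasted up to 40 h at 37 C, with reads every 8 h from 0 h.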

Test [4] in a line: A CellTox Green Cytotoxicity Assay to monitor cytotoxicity in HepG2 cells - 32 hour (AID 1224883). Also: nearly all actives have a fitted effect of over 50% in size. Also: potency is read from the fitted curve at half-maximal effect. The gist of the method: as §3
A short description of test [5]: A CellTox Green Cytotoxicity Assay to monitor cytotoxicity in HEK293 cells - 8 hour (AID 1224884). Also: nearly all actives have a fitted effect of over 35% in size. The gist of the method: as §2
Test [6] can be described thus: qHTS RealTime-Glo MT Cell Viability Assay in HepG2 cells - 16 hour (AID 1224885). Also: nearly all actives have a fitted effect of over 50% in size. An outline of the steps: (§4)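 Compound treatment began 5 h after plating HepG2 cells (600/well) with NanoLuc luciferase and prosubstrate. Plates stayed at 37 C for 40 h; luminescence was captured at six time points, 0 h through 40 h.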
Test [7] in a line: qHTS RealTime-Glo MT Cell Viability Assay in HEK293 cells - 24 hour (AID 1224886). Also: nearly all actives have a fitted effect of over 50% in size. Also: potency is read from the fitted curve at half-maximal effect. The gist of the method: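 Quantitative high-throughput screen of the Tox21 10K library in HEK293: cells and RealTime-Glo reagents plated together, compound added at 5 h, luminescence monitored through 40 h at 37 C.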
The nature of test [8]: qHTS RealTime-Glo MT Cell Viability Assay in HEK293 cells - 8 hour (AID 1224887). Also: nearly all actives have a fitted effect of over 50% in size. Also: potency is read from the fitted curve at half-maximal effect. The gist of the method:
as §1

A short description of test [9]: A CellTox Green Cytotoxicity Assay to monitor cytotoxicity in HEK293 cells - 16 hour (AID 1224888). Also: nearly all actives have a fitted effect of over 35% in size. An outline of the steps:
as §2

A short description of test [10]: qHTS RealTime-Glo MT Cell Viability Assay in HepG2 cells - 0 hour (AID 1224889). Also: nearly all actives have a fitted effect of over 50% in size. The gist of the method: as §4

“And” between values parts separate entries of the source, which are not always exact repeats. Identical values can stand only once. Results filed as inconclusive are left out. Some structures have more than one record in an assay (separate samples or runs), and their calls can disagree. The source made the active and inactive calls. Calls follow the shape of the dose curve; as a rule, active = well fitted curve in the direction sought with a large enough effect in the repeat runs; inconclusive = weak or mixed curves; inactive = no such curve, though single readings can be large; an effect the other way counts as inactive or inconclusive.

Regarding `CCC(=O)O`, the Potency result in test [1], in [2], in test [3], in [4], in [5] and in test [6] was “inactive” throughout. Further, the Potency result in test [7], in test [8], in test [9] and in test [10] was “inactive” throughout.

Turning to `S=c1nc[nH]c2nc[nH]c12`, the Potency result in test [1], in [2], in test [3], in [4], in test [5] and in [6] was “inactive” in each case. Besides, the Potency result in test [8], in test [9] and in test [10] was “inactive” each time. Also, the Potency in test [7] was 19 µM (active).

With `Cc1cc(=O)[nH]c(C(C)C)n1`, the Potency result in [1], in test [2], in test [3], in [4], in test [5] and in [6] was “inactive” in each case. Besides, the Potency result in test [7], in [8], in test [9] and in [10] was “inactive” throughout.

For the compound `O=C1N=C(O)CN1/N=C/c1ccc(-c2ccc([N+](=O)[O-])cc2)o1`, the Potency entry in test [1], in test [2], in [3], in [4], in test [5] and in test [6] was “inactive” each time. The Potency entry in test [7], in [9] and in test [10] was “inactive” in each case.

Take `OCC#CCO`: the Potency result in test [1], in test [2], in test [3], in [4], in test [5] and in test [6] was “inactive” throughout. For the same compound, the Potency entry in test [7], in test [8], in test [9] and in [10] was “inactive” throughout.

As for `CC(C)(C)C(=O)C1C(=O)c2ccccc2C1=O`, the Potency entry in [1], in [2], in [3], in test [5], in [6] and in test [7] was “inactive” in each case. Further, the Potency result in test [9] and in [10] was “inactive” in each case. Besides, the Potency in [4] is 54.4 µM (active) and inactive.

For the compound `NS(=O)(=O)c1cc2c(cc1Cl)NC=NS2(=O)=O`, the Potency result in [1], in [2], in [3], in test [4], in test [5] and in test [6] was “inactive” throughout. For the same compound, the Potency result in [7], in [8], in test [9] and in test [10] was “inactive” each time.

Turning to `C=C1C2CCC(C2)C1(C)C` (centres undefined), the Potency entry in [1], in test [2], in test [3], in [4], in test [5] and in test [6] was “inactive” throughout. Besides, the Potency entry in test [7], in test [8], in [9] and in test [10] was “inactive” throughout.

`C=C(C)C(=O)OCCCCCCCCCCCC`: the Potency result in test [1], in test [2], in test [3], in [4], in [5] and in [6] was “inactive” throughout. Besides, the Potency entry in [7], in [9] and in test [10] was “inactive” in each case.

`CCCCCCOC(C)=O`: the Potency entry in [1], in [2], in test [3], in test [4], in test [5] and in [6] was “inactive” each time. In addition, the Potency result in [7], in [8], in [9] and in [10] was “inactive” in each case.

In the case of `NCCc1ccc(O)c(O)c1`, the Potency entry in test [1], in test [2], in test [3], in test [4], in [5] and in test [6] was “inactive” throughout. Besides, the Potency entry in test [7], in test [8], in test [9] and in test [10] was “inactive” throughout.

Turning to `Oc1ccc2ccccc2c1N=Nc1ccccc1`, the Potency result in [1], in [2], in test [3], in [4], in [5] and in [6] was “inactive” in each case. In addition, the Potency entry in test [7], in [9] and in test [10] was “inactive” in each case.

In the case of `CC(C)(CO)COC(=O)C(C)(C)CO`, the Potency entry in test [1], in test [2], in [3], in test [4], in test [5] and in [6] was “inactive” each time. The Potency result in test [7], in test [9] and in test [10] was “inactive” each time.

For the compound `CC(=O)CCc1ccccc1`, the Potency result in test [1], in [2], in test [3], in [4], in test [5] and in test [6] was “inactive” throughout. In addition, the Potency result in [7], in [8], in test [9] and in test [10] was “inactive” each time.

Take `O=C(O)c1ccc([N+](=O)[O-])cc1`: the Potency entry in [1], in test [2], in test [3], in [4], in test [5] and in [6] was “inactive” throughout. The Potency result in test [7], in test [8], in test [9] and in [10] was “inactive” in each case.

As for `COC(=O)Nc1nc2ccc(Sc3ccccc3)cc2[nH]1`, the Potency result in test [1], in [2], in [3], in [5], in test [6] and in [9] was “inactive” throughout. The Potency result in test [10] was “inactive”. Further, the Potency is 2.19 µM (active) and 952 nM (active) in [4]; 871 nM (active) and 952 nM (active) in [7]; 1.74 µM (active) and 2.13 µM (active) in [8].

Take `CCCCCC/C=C/CCCCCCCC(=O)O`: the Potency entry in test [1], in [2], in test [3], in [4], in test [5] and in test [6] was “inactive” throughout. Besides, the Potency entry in test [7], in test [8], in test [9] and in [10] was “inactive” each time.

For the compound `CCC(C)C=O` (centres undefined), the Potency result in test [1], in [2], in test [3], in test [4], in test [5] and in [6] was “inactive” each time. The Potency result in test [9] and in test [10] was “inactive” throughout. Moreover, the Potency entry is “inactive and 3.89 µM (active)” in test [7]; “inactive and 13.8 µM (active)” in test [8].

On to `CN(C)c1cccc(O)c1`, for which the Potency entry in test [1], in test [2], in [3], in test [4], in test [5] and in test [6] was “inactive” throughout. The Potency entry in test [7], in test [9] and in test [10] was “inactive” in each case.

`C=C(C#N)C(=O)OCC`: the Potency result in test [1], in [2], in test [3], in [4], in [5] and in test [6] was “inactive” each time. Moreover, the Potency result in test [7], in test [8], in test [9] and in test [10] was “inactive” throughout.

`O=S(=O)(O)CCS`: the Potency result in test [1], in test [2], in test [3], in test [4], in test [5] and in test [6] was “inactive” each time. Also, the Potency result in test [7], in test [8], in test [9] and in test [10] was “inactive” throughout.

Consider `Nc1c(S(=O)(=O)O)cc(Br)c2c1C(=O)c1ccccc1C2=O`, for which the Potency result in test [1], in test [2], in test [3], in [4], in [5] and in test [6] was “inactive” throughout. The Potency result in test [7], in test [8], in test [9] and in test [10] was “inactive” each time.

For the compound `O=S(=O)(Oc1ccc(Cl)cc1Cl)c1ccccc1`, the Potency result in [1], in test [2], in test [3], in [4], in test [5] and in test [6] was “inactive” throughout. Further, the Potency result in test [7], in [8], in test [9] and in test [10] was “inactive” in each case.
